Lamin A splicing = modulators of lamin A splicing | HeLa LMNA splicing GFP/RFP minigene ratio, 48 h | Potency, µM (doses to about 46.1 µM), for inactives: at the highest dose ratio change, negative = inhibition, usual class: inhibitors | actives 0.01% (n = 200,000) | AID 1487; active = well fitted inhibition curve with a large enough effect in the signal ratio, with a control signal flat, not every such curve was filed as active; inconclusive = small, poorly fitted or top-dose-only effect, or effect the other way, or a change in a side signal; the % refers to the signal ratio
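S3 HeLa cells stably expressing lamin A-EGFP splicing minigene plus DsRed2, 600 cells/well, 48 h compound exposure at 37C. Laser-scanning cytometry; analysed as GFP (500-530 nm)/RFP (575-640 nm) total intensity ratio; 0.5% DMSO vehicle.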
HPGD block = HPGD (human) dehydrogenase inhibition | P15428 | purified HPGD, NADH fluorescence kinetic, PGE2 substrate | Potency, µM, for the others: at the highest dose activity change, negative = inhibition, hits mostly inhibitors | actives 4.3% (n = 150,000) | AID 894; active = well fitted inhibition curve with a large enough effect, not every such curve was filed as active; inconclusive = small, poorly fitted or top-dose-only effect, or another doubt; inactive = no such curve, though single readings can be large or run the other way
Target sequence (P15428 whole entry, looked up): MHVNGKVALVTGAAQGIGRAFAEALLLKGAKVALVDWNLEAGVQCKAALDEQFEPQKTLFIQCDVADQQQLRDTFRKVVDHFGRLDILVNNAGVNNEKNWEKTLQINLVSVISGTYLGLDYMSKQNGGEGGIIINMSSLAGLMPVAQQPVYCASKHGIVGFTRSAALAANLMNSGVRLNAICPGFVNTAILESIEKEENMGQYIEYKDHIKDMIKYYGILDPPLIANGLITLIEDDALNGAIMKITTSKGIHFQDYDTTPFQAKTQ
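20 nM HPGD preincubated 15 min at room temperature with compound in 50 mM Tris-HCl pH 8, 0.01% Tween 20. Started with 1 mM NAD+ and 30 uM prostaglandin E2; NADH fluorescence (360/450 nm) read 5 times over 30-s intervals, last minus first.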
IMPase Li cell = cell-permeable IMPase inhibitors with lithium potentiation. CHO-M1 cells, IP1 TR-FRET (IP-One), carbachol + lithium. Potency, µM (series often up to 59.4 µM), inactives show at the highest dose activity, negative = IMPase inhibition, hits mostly inhibitors. actives 0.35% (n = 210,000). AID 1457;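 also: IP1 builds up when IMPase is blocked and the TR-FRET signal falls; plate controls were basal vehicle for no effect and high inhibitor control for full effect; nearly all actives have a fitted effect of over 50% in size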
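Concentration–response in CHO-M1 cells, lithium-potentiated; 30 min at 37C. IP1 detected by competitive TR-FRET after 10 min lysis at RT. Hill-fitted AC50.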
ALDH1A1 inh = inhibitors of human aldehyde dehydrogenase 1A1; P00352; Purified ALDH1A1, NADH fluorescence, propionaldehyde substrate; Potency, µM (series often up to 75.3 µM), without a hit: at the top dose activity, negative = inhibition, actives largely listed as inhibitors; actives 7.3% (n = 220,000); active = well fitted inhibition curve with a large enough effect, not every such curve was filed as active; inconclusive = small, poorly fitted or top-dose-only effect, or another doubt; inactive = no such curve, though single readings can be large or run the other way;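 also: plate controls were no enzyme wells and a reference inhibitor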
Target sequence (P00352 whole entry, looked up): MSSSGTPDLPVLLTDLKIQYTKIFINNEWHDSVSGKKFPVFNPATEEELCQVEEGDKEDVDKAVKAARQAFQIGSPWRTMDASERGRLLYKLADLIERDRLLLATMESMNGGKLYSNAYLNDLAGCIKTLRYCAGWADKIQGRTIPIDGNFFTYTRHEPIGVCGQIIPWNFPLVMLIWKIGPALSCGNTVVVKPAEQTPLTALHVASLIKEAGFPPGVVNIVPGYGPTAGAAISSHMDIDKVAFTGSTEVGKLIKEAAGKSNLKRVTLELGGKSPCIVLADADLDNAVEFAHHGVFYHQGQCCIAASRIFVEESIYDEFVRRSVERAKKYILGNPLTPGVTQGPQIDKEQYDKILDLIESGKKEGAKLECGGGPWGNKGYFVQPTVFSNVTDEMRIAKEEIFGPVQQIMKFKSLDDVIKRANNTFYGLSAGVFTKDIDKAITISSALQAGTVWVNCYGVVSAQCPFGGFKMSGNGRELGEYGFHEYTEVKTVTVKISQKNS
Luc counter = blocks Kinase-Glo luciferase, a counter-screen artifact; Q27757; Kinase-Glo luciferase, ATP luminescence, 8 min; Potency, µM (titrated, usually from 38.3 µM), inactives show at the top dose activity change, negative = inhibition, actives largely listed as inhibitors; actives 0.28% (n = 200,000); also: nearly all actives have a fitted effect of over 60% in size
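Compound is pinned into ATP-containing buffer (10 uM ATP, imidazole pH 7.2, 7 mM MgCl2). Kinase-Glo luciferase reagent is then added. Light output is recorded following an 8-min room-temperature incubation.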
* marks the source's active call; other numbers are inactive results; u = inconclusive; x = no result shown; [ ] = another dose, or the depositor's remark. Only some compounds are listed: those with a hit (about 9% of all), similar ones and a draw of the others. Unless noted, calls follow the shape of the dose curve; as a rule, active = well fitted curve in the direction sought with a large enough effect; inconclusive = small, poorly fitted or top-dose-only effect, or another doubt; inactive = no such curve, though single readings can be large; an effect the other way counts as inactive or inconclusive. Unless noted, % is scaled to controls: 0 for no effect and ±100 for the full control effect; potency is read from the fitted curve at half-maximal effect.

SMILES | Lamin A splicing | HPGD block | IMPase Li cell | ALDH1A1 inh | Luc counter
Cc1ccc(C(C(=O)NC2CCCC2)N(C(=O)c2csnn2)C2CCCC2)o1 (stereo not given) | 6.9% | x | x | -15.4% | x
Cc1nn(Cc2ccc(Cl)cc2Cl)c(C)c1NC(=O)CCl | u | -11.7% | 4.7% | 8.91µM* | -0.6%
COc1ccc(NC(=O)CNc2cccc(C#N)c2)cc1Cl | 6.2% | -20.9% | 18.7%[38.3 µM] | u | 0.6%
CC(=O)N1CCCc2cc(S(=O)(=O)CCC(=O)N3CCN(c4cccc(C)c4)C(C)C3)ccc21 (stereo not given) | 3.6% | -10.3% | 26.6%[38.3 µM] | 17.8µM* | 17.9%
O=C1c2ccccc2C(=O)N1CCCCN(C(=O)c1cc2ccccc2oc1=O)c1ccc(F)cc1F | -5.6% | -4.2% | 15.0% | u | -4.2%
Cc1ccc(-c2nn3nnnc3c3ccccc23)cc1C | 3.8%[0.0737 µM] | -13.4% | -2.0%[38.3 µM] | 7.08µM* | -0.3%
CS(=O)(=O)N(CC(=O)NCCSCc1ccco1)c1ccc2c(c1)OCO2 | 27.5%[46 µM] | x | 9.6% | u | -0.4%
CC(=O)Nc1ccc(S(=O)(=O)Nc2nc3ccc(C)cc3s2)cc1 | 8.9% | -21.4% | -4.5%[38.3 µM] | -14.2% | 2.8%
O=c1[nH]c(C2CCCN(S(=O)(=O)c3ccc(F)cc3)C2)nc2c1nnn2Cc1ccccc1 (stereo not given) | 12.5% | 12.6µM* | 11.6%[38.3 µM] | 14.1µM* | -4.3%
O=C(CSc1nnc2c3ccccc3c3ccccc3c2n1)Nc1ccccc1 | 4.1% | -10.4% | u | 0.2% | 2.4%
Cc1onc(-c2c(Cl)cccc2Cl)c1C(=O)c1c[nH]c(C(=O)NCC2CCCO2)c1 (stereo not given) | u | x | 2.0% | u | -0.1%
COc1cc(/C=N/NC(=O)c2sc(N)c(C#N)c2C)cc(Br)c1O | u | -20.2% | 16.8%[38.3 µM] | 12.6µM* | 1.0%
Cc1ccc(/C=N/n2c(C)nnc2C)s1 | 8.0% | -14.3% | 0.4%[38.3 µM] | 7.9% | 7.3%
COc1ccc(CCNC(=O)c2cc(-c3cc(C)ccc3O)n[nH]2)cc1OC | -13.1% | 3.98µM* | 4.6%[38.3 µM] | 2.3% | 1.7%
O=C(Nc1cccc(C(=O)N2CCCCC2)c1)c1nsc2ccccc12 | -8.8%[46 µM] | x | x | x | x
CCOC(=O)/C(C#N)=C1/C=CN(c2ccccc2)C=N1 | 15.0% | -15.2% | 0.1%[38.3 µM] | u | -1.8%
Cc1ccccc1N=CC1=C(O)c2ccccc2C1=O | x | x | -1.4% | u | 12.6µM*
CC(=O)OCCNc1cc(SC(C)C)c2nonc2c1[N+](=O)[O-] | u | x | 3.3% | 3.5% | -0.3%
COc1ccc(CNC(=O)CCCOc2cc(=O)n(C)c3ccccc23)cc1 | -4.6% | -12.9% | 27.7%[38.3 µM] | 7.5% | 1.9%
CCOc1ccc2ncc(S(=O)(=O)c3ccc(C)cc3)c(N3CCC4(CC3)OCCO4)c2c1 | u | x | x | 3.16µM* | x
COc1ccc(NC(=O)CSc2nnc(-c3cccs3)n2C)cc1OC | 10.5% | -12.6% | -5.8%[38.3 µM] | -4.0% | -0.9%
CCN(CCCNC(=O)CCCOc1cc(=O)n(C)c2ccccc12)Cc1ccccc1 | -16.3%[46 µM] | x | 20.8% | -10.0% | 1.3%
Cc1ccc(CSc2nnc(-c3ccco3)o2)cc1 | 18.7% | 25.1µM* | 0.5%[38.3 µM] | -8.5% | -2.8%
Cc1cc(C)n2nc(C(=O)N3CCN(c4ccc([N+](=O)[O-])cc4)CC3)nc2n1 | x | x | 19.8% | u | 0.3%
CN(C)/C=C/c1onc(-c2c(Cl)cccc2Cl)c1C#N | -4.0%[9.22 µM] | x | 17.4% | 12.6µM* | -2.6%
SMILES | Lamin A splicing | HPGD block | IMPase Li cell | ALDH1A1 inh | Luc counter
Cc1ccc(C(c2nnnn2Cc2cccs2)N2CCN(C(=O)c3ccco3)CC2)cc1 (stereo not given) | -7.7% | 9.9% | 3.9% | 4.47µM* | 1.1%
CCN(CC)S(=O)(=O)c1ccc(C(=O)NC(C)(C)C)cc1 | u | x | 2.4% | 0.6% | 0.9%
Cc1ccc(C2(CC(=O)N3CCCC3)CCOC(C(C)C)C2)cc1 (stereo not given) | 1.9% | -13.5% | 26.6%[38.3 µM] | u | -1.4%
Cc1ccc(NC(=O)CNc2ccc(N3CCOCC3)cc2)cc1S(=O)(=O)N(C)C | -2.1%[46 µM] | x | 7.7% | 10µM* | 2.3%
COC(=O)c1ccccc1NC(=S)NC(NC(=O)c1ccco1)C(Cl)(Cl)Cl (stereo not given) | -0.6% | -11.8% | -1.7%[38.3 µM] | u | -1.5%
Cc1ccc(NC(=O)c2cc(C(C)(C)C)nn2Cc2ccccc2)cc1 | x | x | x | -5.5% | x
O=C(O)c1cnn2c(-c3ccc(F)cc3)ccnc12 | x | x | -11.7% | -5.5% | 1.0%
C#CCOCCOCCOCCNc1nc(N2CCN(C(=O)[C@H](CCCCN)n3cc(C(N)[C@H](C)CC)nn3)CC2)nc(N2CCN(C(=O)[C@H](CCC(=O)O)n3cc(C(N)[C@H](C)CC)nn3)CC2)n1 (stereo not given in full) | x | x | -11.9% | 22.4µM* | x
CC(=O)c1c(C)nc(-c2ccc(Cl)cc2)nc1N | x | x | -5.1% | 22.4µM* | -6.4%
CS(=O)(=O)c1ccc2nc(NC(=O)CN3C(=O)C4CC=CCC4C3=O)sc2c1 (stereo not given) | -1.4%[46 µM] | x | -5.4% | 12.6µM* | 1.1%
CCNc1ccc(S(=O)(=O)N(C)C)cc1NCC(=O)Nc1ccc(Br)cc1F | u | -21.7% | -16.2% | -1.0% | -3.1%
CC(C)(C(=O)O)n1cncn1 | u | x | 3.4% | 9.1% | -4.9%
Cc1ccc(C(=O)Nc2ccccc2N2CCCCC2)cc1[N+](=O)[O-] | x | x | 19.4% | -5.2% | 0.8%
C=CC[C@@H](C(=O)O)c1ccccc1 | x | -8.9% | -9.9% | 3.4%[13.5 µM] | -3.1%[7.66 µM]
CCN(CC)c1ccc(C=C2C(=O)OC3(CCCCC3)OC2=O)cc1 | u | x | 10.1% | 0.178µM* | -1.3%
COc1cc2c(c3oc(-c4ccccc4)cc(=O)c13)C=CC(C)(C)O2 | x | x | 15.7% | 10µM* | x
N#Cc1nc(COc2ccccc2F)oc1NCc1ccc(F)cc1 | 5.8% | 20µM* | 22.1%[38.3 µM] | u | 1.1%
Cc1cccc(CSc2nnc3[nH]c(=O)cc(-c4ccccc4)n23)c1 | -5.6%[46 µM] | x | x | x | x
Cc1cccc(NC(=O)CSc2nnc([C@@H]3CCCN3C(=O)OC(C)(C)C)o2)c1C | u | -8.1% | -12.9%[38.3 µM] | 3.55µM* | 12.7%
CCC1CCC2(CC1)NNC(=S)NN2 | 6.6% | 10µM* | 7.7%[38.3 µM] | 7.51µM* | 18.6%
COc1cc(C(=O)Nc2ccc(S(=O)(=O)N(C)c3ccccc3)cc2)cc(OC)c1OC | u | -16.1% | 0.9% | -4.1% | 2.2%
COc1ccc(C(=O)NC2CCN(C(=O)Nc3ccccc3Cl)CC2)cc1 | x | x | 8.8% | -0.4% | -1.2%
COc1ccc2c(=O)c(-c3ccccc3)c(C)oc2c1 | 7.2% | -8.5% | -15.1%[38.3 µM] | u | -5.6%
CC1CN(S(=O)(=O)c2ccc(NC(=O)c3cc(-c4ccccc4O)n[nH]3)cc2)CC(C)O1 (stereo not given) | u | 14.1µM* | 6.7%[38.3 µM] | 5.0% | -3.7%
CCc1ccc(NC(=S)Nn2cnnc2)cc1 | 5.6%[9.22 µM] | x | 1.4% | 1.41µM* | 4.1%
COc1ccc(CNC(=O)c2cnc(N3CCCC3)nc2C)c(OC)c1 | 27.1%[46 µM] | x | x | x | x
